Hit rate of the full screen: of about 48,000 compounds, about 13,000 (27%) showed an effect of 50% or more. Some of the results follow.
Each compound was assayed on Wolbachia pipientis (assay: Anti-Wolbachia Cell-Based Screen). Conditions: 5 µM.
Type: functional
Parameters: scale not given: in the data most compounds retested in dose-response had high values

Structure (SMILES)	Percent Effect
Cn1cc(S(=O)(=O)NCCc2nnc3ccccn23)cn1	-3.582%
CN(CC1CC1)C(=O)c1cc2c(c(S(N)(=O)=O)c1)CCC2	-0.6394%
CCCc1noc(CN(C)Cc2ccc3c(c2)OCO3)n1	-4.394%
CC(C)c1nc(CNc2ccc(CNS(C)(=O)=O)cc2)cs1	-10.73%
Cc1c(C(N)=O)sc2nc(C(F)(F)F)ccc12	-3.926%
NS(=O)(=O)c1ccc(NC(=O)CSc2ccc3c(c2)CCC3)cc1	16.99%
CN(C)c1ccc(C(CNS(=O)(=O)c2cccs2)N2CCCC2)cc1 (configuration not stated)	108.3%
O=C(O)CSc1nnc(-c2ccn[nH]2)n1-c1ccccc1C(F)(F)F	-29.49%
Cc1ccc2cc(CN(C)Cc3nccs3)c(=O)[nH]c2c1	-5.099%
CC(C)c1nc(CN2CCOC(CNc3cccnn3)C2)cs1 (configuration not stated)	87.62%
COCCN1CCCn2cnc(CN(C)C(C)C)c2C1.O=C(O)C(F)(F)F.O=C(O)C(F)(F)F	1.891%
Cc1ccc(-c2nc(CCNC(=O)CCN3CCOC3=O)co2)cc1	4.701%
CC(C(=O)N1CCc2sccc2C1)N1CCCN(C2CC2)CC1 (configuration not stated)	6.579%
Cc1nn(C)c(Cl)c1C1CCCN1C(=O)c1cnn(C)c1C1CC1 (configuration not stated)	93.32%
CN(Cc1cccs1)C(=O)CN1C(=O)c2cc(Cl)c(Cl)cc2C1=O	78.58%
Cc1ccc(C(CNCc2nccn2C)N2CCOCC2)s1 (configuration not stated)	-4.854%
Cc1cc(C)c(CNC(=O)N2CCC(N3CCNC3=O)CC2)c(C)c1	-1.308%
Cn1ccnc1C(O)c1ccccc1N1CCN(Cc2cccs2)CC1 (configuration not stated)	123.9%
Cc1csc(N2CCN(C(=O)CCC(=O)c3ccc(C)s3)CC2)n1	7.228%
CCN(CC1CCCO1)S(=O)(=O)N1CCCCCC1 (configuration not stated)	99.13%
CN(C)C(=O)c1noc2c1CN(C(=O)CCC1CCCCN1C)CC2 (configuration not stated)	11.84%
CCC(NC(=O)CN(C)Cc1ccc(C)o1)c1ccc(C)cc1 (configuration not stated)	3.05%
CN(C)c1ccc(C(=O)N2CCCc3cc(OC(F)(F)F)ccc32)cn1	0.3128%
COc1ccnc(NC(=O)c2cscn2)c1	-4.154%
COc1ccc(NC(=O)CN2CCS(=O)(=O)CC2)cn1	-4.778%
O=C(NCc1ccccc1F)NCC(O)c1cccc(F)c1 (configuration not stated)	109.5%

Structure (SMILES)	Percent Effect
CCC[C@H]1CN(S(C)(=O)=O)C[C@@H]1NC(=O)CCCn1ccnc1	0.7566%
Cc1nnc(NCc2ccc(SC(F)F)cc2)o1	-21.33%
CCN(CC)C(=O)c1ccc(CNc2cncc(-n3cccn3)n2)cc1	118.2%
Cc1cnn(C(C)C(=O)NCC2CCN(c3cnn(C)c(=O)c3)CC2)c1 (configuration not stated)	-4.842%
CCN1CCC2(CC1)CN(C(C)=O)c1ccc(C)cc12	-4.945%
COCC(=O)N1CCN(C(=O)c2cccs2)C[C@H]1C(=O)OC	-7.618%
CN(Cc1ccncc1)C(=O)c1ccc2c(c1O)OC(C)(C)C2	-3.741%
O=C(NC[C@@H]1CCCO1)c1ccc(S(=O)(=O)N[C@@H]2CCNC2)cc1	-1.141%
CCn1c(CN2CCCC2)nnc1C1CCN(Cc2cc(C)no2)CC1	-0.1861%
COc1ccc(CNC(C)c2cnc3cc(C)nn3c2C)cc1 (configuration not stated)	8.81%
O=C(Nc1ccccc1)N1CCC(N2Cc3ncccc3C2=O)CC1	-2.29%
Cn1cnc(S(=O)(=O)N2C[C@H](OCC3CC3)[C@H]3OCCC[C@H]32)c1.O=C(O)C(F)(F)F	-7.803%
CC(C)c1nnc(CN(C)C(c2ccccc2)c2ccc(F)cc2)o1 (configuration not stated)	6.032%
COc1cccc(N2CCN(Cc3ccc4[nH]ccc4c3)CC2=O)c1	81.94%
CCc1nnc2n1CCN(Cc1csc(NC(C)=O)n1)C2	125.2%
CCCN(Cc1ccc(C(=O)NCC2COCCO2)c(=O)[nH]1)C1CC1 (configuration not stated)	2.285%
CCCc1nc(CN2CCCC2Cn2cncn2)no1 (configuration not stated)	115.4%
CNC(=O)c1cccc(CNC(C)c2cc(C)ccc2OC(F)F)c1 (configuration not stated)	2.562%
Cc1ccc(=O)n(CC(=O)N2CCCC(c3nc(C)c(C)s3)C2)n1 (configuration not stated)	-3.398%
CN1CCN(Cc2cnc3n2CCN(C(=O)c2cscn2)C3)CC1	22%
Cc1cnc2c(c1NCc1ccncc1)c(=O)n(C)c(=O)n2C	-24.16%
Cc1cc(C)n(CC(=O)N2C[C@@H]3CC[C@H](C2)N(CC2CCC2)C3)c(=O)n1	9.507%
CN(Cc1noc(-c2ccccc2)n1)C(=O)CSc1nnc(N)s1	121.6%
COCCn1c2c(ccc1=O)CC(N)CC2 (configuration not stated)	-4.933%
O=C1N(CCCc2ccccc2)CCCC12CCN(C(CO)CO)C2 (configuration not stated)	4.777%
CC(C)C(C#N)N1CCN(Cc2nccn2CC(F)(F)F)CC1 (configuration not stated)	-1.445%
